Sampled rows, rich in hits. Any-hit rate of the full collection: about 2.2%.
aSyn rescue: alpha-synuclein toxicity inhibition in yeast; Yeast expressing alpha-synuclein, growth rescue, BacTiter-Glo, 24 h; Potency, µM (highest dose often 46.1 µM), without a hit: at the top dose growth rescue (activation), most hits filed as activators; 370,000 compounds, 0.14% hits; AID 652106; note: % of control where 0% means no effect; nearly all actives have a fitted effect of over 65% in size
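Rescue of yeast growth: cells expressing toxic alpha-synuclein, induced in galactose at OD600 0.02, incubated with compound 24 h at 30 C. ATP luminescence quantified growth; inhibitors of toxicity appear as activators.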
Abeta rescue: A-beta toxicity reversal in yeast; yeast expressing A-beta42, growth rescue, OD600, 48 h; response scale: 0% DMSO, 100% iron-clioquinol control; Potency, µM (highest dose often 46.1 µM), actives largely listed as activators; 410,000 compounds, 0.063% hits; AID 1347071; note: nearly all actives have a fitted effect of over 55% in size
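Growth rescue measured by 600 nm absorbance after 48 h yeast culture at 30 C with compound. Values normalized between DMSO and an equimolar ferric chloride plus clioquinol control.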
FUS suppressor: suppressors of FUS proteinopathy in yeast; 390,000 compounds, 0.24% hits; S. cerevisiae FUS-expressing, growth rescue, OD600, 24 h; Potency, µM (titrated, usually from 76.6 µM), usual class: activators; AID 1347120;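 note: plate controls were DMSO vehicle for no effect and reference control for full effect; nearly all actives have a fitted effect of over 55% in size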
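Read-out: OD at 600 nm after 24hr at 30C, reporting rescue of FUS-induced yeast toxicity. Cells at OD 0.005 in galactose (2%) minimal medium; compounds tested in a dilution series; CP55940 titration from 92uM final as control.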
Mito fusion yeast: mitochondrial division inhibition or fusion activation; AID 485298; 320,000 compounds, 0.23% hits; S. cerevisiae fusion-defective mutant growth rescue, CellTiterGlo 48 h; Potency, µM (doses to about 46.1 µM), inactives show top-dose growth rescue (activation), most hits filed as activators; note: % of control where 0% means no effect; nearly all actives have a fitted effect of over 45% in size
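Yeast fusion mutant, YPEG (non-fermentable carbon), compound, 48 h at 37C non-permissive; CellTiterGlo added, 10 min RT, luminescence read. Rescued growth = division inhibition.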
TDP-43 yeast inh: rescues yeast growth from TDP-43 toxicity | TDP-43 expressing yeast growth rescue, BacTiter-Glo, 24 h | Potency, µM (doses to about 46.1 µM), without a hit: at the highest dose growth rescue (activation), actives largely listed as activators | 410,000 compounds, 1.8% hits; note: % of control where 0% means no effect; nearly all actives have a fitted effect of over 50% in size
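Luminescence from BacTiter-Glo reports growth of TDP-43-expressing yeast after 24 hr at 30 deg C with compound. Cells were raffinose-pregrown to mid-log, then seeded in galactose medium at OD600=0.02.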
* marks the source's active call; other numbers are inactive results; i = inactive; ? = inconclusive; / = no result given. Calls come from the whole dose curve; as a rule, active = well fitted curve in the direction sought with a large enough effect; inconclusive = small, poorly fitted or top-dose-only effect, or another doubt; inactive = no such curve, though single readings can be large; an effect the other way counts as inactive or inconclusive. Potency is the fitted concentration of half-maximal effect.

SMILES	aSyn rescue	Abeta rescue	FUS suppressor	Mito fusion yeast	TDP-43 yeast inh
Cc1c(C(=O)Nc2ccccc2)sc2nc(-c3cc4cc(Cl)ccc4oc3=O)[nH]c(=O)c12	/	i	i	/	15%
COc1cc(-c2cc3nc(NCCN(C)C)ccn3n2)cc(OC)c1OC	-1%	i	i	/	-3%
O=C1[C@@H]2C(c3ccccc3Cl)=NO[C@@H]2C(=O)N1Cc1ccccc1	2%	?	i	0%	14µM*
Cc1ccc(Sc2ccc(NC(=O)CCl)cc2)cc1C	-35%	i	i	14µM*	?
Fc1ccccc1Cn1cc(C(=S)N2CCOCC2)c2ccccc21	20µM*	?	i	-1%	?
CCC1CCc2c(sc(N)c2C(N)=O)C1 (configuration not stated)	-10%	i	/	/	3%
CCn1cc(C(c2ccccc2)C(C(C)=O)[N+](=O)[O-])c2ccccc21 (configuration not stated)	8%	i	i	5%	-1%
COc1ccccc1N(CC(=O)NCCN1CCOCC1)S(=O)(=O)c1ccccc1	-14%	i	i	-3%	-9%
Cc1nn(-c2ccc(N3CCCCC3)nn2)c(C)c1CCC(=O)NCc1ccccc1	/	i	i	/	0%
Cc1ccnc2nc(NC(=O)c3ccccc3Cl)nn12	/	i	i	/	9%
CCN(CC)C(=O)CSc1nc(N)c(C(=O)Nc2ccc(OC)cc2)s1	-4%	i	/	-6%	27%
CO/N=C(\c1nonc1N)N1CCN(c2ccc([N+](=O)[O-])cc2Cl)CC1	21%	i	i	0%	28%
CCc1ccccc1N(C)C(=O)c1cc2c(Cl)nc3ccc(C)cc3c2s1	/	i	i	/	19%
CCC(C)(O)c1[nH]c2ccc(C(F)(F)F)cc2c1C (configuration not stated)	0%	14µM*	i	-6%	18µM*
CCn1cnnc1SCC(=O)c1c(N)n(C2CC2)c(=O)[nH]c1=O	-14%	i	i	-4%	-14%
CC(C)CN(C(=O)c1ccc(=O)n(C)n1)c1nc2ccccc2s1	0%	i	i	1%	16µM*
COc1ccc(N2CCN(C(=O)Cn3ncc4c3-c3cc(C)ccc3OC4)CC2)cc1	/	i	i	/	6%
O=C(COc1ccccc1Cl)N1CCc2ccccc2C1	-4%	i	i	11%	13µM*
COc1ccc(NC(=O)Nc2ccc3c(c2)C(=O)N([C@H](C)CO)C[C@H](C)[C@@H](CN(C)Cc2ccc(Cl)c(Cl)c2)OCCCC[C@@H](C)O3)cc1	-2%	i	?	/	6%
O=C(OCc1ccccc1F)c1cc([N+](=O)[O-])ccc1N1CCOCC1	5%	i	/	7%	35µM*
COc1cc2ncc3c(-c4ccccc4)nn(-c4ccc(C)cc4)c3c2cc1OC	/	i	i	/	7.1µM*
O=C(CCCOC(=O)c1ccc(O)cc1O)c1ccccc1	8%	i	i	18%	?
Brc1ccc(CSc2nnc(Cc3c[nH]c4ccccc34)o2)cc1	0%	i	/	10%	8.9µM*
COc1ccc(NC(=O)CSCC(=O)Oc2c(OC)cccc2OC)cc1	-3%	i	i	-4%	12%
O=C1C(=O)c2ccc(-c3ccccc3)cc2-c2ccccc21	-36%	i	i	-21%	3.5µM*
SMILES	aSyn rescue	Abeta rescue	FUS suppressor	Mito fusion yeast	TDP-43 yeast inh
COc1cccc(C(=O)NCCc2csc(-c3cccc(F)c3)n2)c1OC	/	i	i	/	?
CN(CC(=O)Nc1ccccc1Cl)C(=O)c1cc(C2CC2)nn1-c1ccccc1	0%	i	i	13%	0%
S=c1[nH]nc(-c2cc(-c3ccccn3)nc3ccccc23)o1	14%	i	i	-1%	3.2µM*
COc1cccc(N/C(SC)=C(/C#N)C(=O)NCc2cccs2)c1	-5%	i	i	-8%	14µM*
COCCNc1cc(N)c([N+](=O)[O-])cc1[N+](=O)[O-]	5%	i	i	4%	11µM*
c1ccc(-c2ccc(OCCOCCn3cncn3)cc2)cc1	0%	i	i	2%	14µM*
O=S(=O)(c1ccccc1)N(CC(F)(F)F)c1ccc(C(O)(C(F)(F)F)C(F)(F)F)cc1	-19%	?	i	/	22µM*
Oc1cc2cc(-c3csc(-c4ccc(F)cc4)n3)cc3c2n1CCC3	-5%	/	/	/	/
C#CCOCCOCCOCCNc1nc(N2CCN(C(=O)CCCCCCCCCCNC(=O)Cn3cc(C[C@@H](C)O)nn3)CC2)nc(N2CCN(C(=O)CCCCCCCCCCNC(=O)[C@@H](CCSC)n3cc(CCO)nn3)CC2)n1	-1%	i	4µM*	-4%	8%
Cc1ccc(Cl)cc1N1CCN(C(=O)C2(S(=O)(=O)c3ccc(Cl)cc3)CC2)CC1	8%	i	i	18%	25%
CC(C)(C)OC(=O)NCCCC[C@H](NC(=O)c1nc[nH]c1C(=O)N[C@@H](CCCCNC(=O)OC(C)(C)C)C(=O)OC(C)(C)C)C(=O)OC(C)(C)C	3%	i	?	-15%	20%
Brc1ccc(CSc2nnc(-c3ccccn3)n2Cc2ccco2)cc1	-1%	i	i	?	2%
O=[N+]([O-])c1cc(C(F)(F)F)ccc1NCCc1c[nH]c2ccccc12	4%	i	i	-7%	22µM*
CCCCc1ccc(NC(=O)CC(C)C)cc1	0%	i	i	7%	11µM*
CCOc1ccc(C2c3[nH]c4ccccc4c3CCN2C(=O)CCc2ccccc2)cc1 (configuration not stated)	/	i	i	/	-16%
O=C(c1ccc(Nc2nc3ccccc3n3nnnc23)cc1)N1CCN(c2ccc(F)cc2)CC1	/	?	i	/	10µM*
CC(C)c1ccc(/C=C(\c2nc3ccccc3[nH]2)S(=O)(=O)c2ccccc2)cc1	9%	i	i	?	25%
CCCCCCSc1ccc(-c2nc3ccc(Cl)cn3c2NCCCC)cc1OC	-2%	i	i	/	17%
O=C(COc1ccccc1)N1CCN(c2nnc(-c3ccccc3)c3ccccc23)CC1	10%	i	i	3%	?

From PubChem
